# Out of some 86,000 compounds screened, about 920 (1.1%) were called active.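 Rule for the calls: active = viability at or below 30%; inactive = viability above 30%.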 For the sample, actives were picked, then their nearest neighbours and some compounds at random.
# Assay: inhibitors of HUVEC proliferation, primary screen, cell-based, 384-well (AID 648);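 note: 100% = median luminescence of DMSO-only cell control wells on each plate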
# Conditions: CellTiter-Glo luminescence, 72 h, active compounds read low, screened at 10 µM (by protocol)
row,SMILES,viability
1,CCOc1ccc(Nc2oc(Cc3ccccc3)nc2C#N)cc1,104% (inactive)
2,O=C1CCCCC(=O)c2ccccc2N1,98.7% (inactive)
3,COc1cccc(-c2nnc(NC(=O)c3ccc(S(=O)(=O)N(CC(C)C)CC(C)C)cc3)o2)c1,23.6% (active)
4,Cc1nc(-c2ccc(NC(=O)c3cccs3)cc2)cs1,89.5% (inactive)
5,COc1ccccc1N1CCN(C(=O)CN(Cc2ccc(Cl)cc2)S(C)(=O)=O)CC1,109% (inactive)
6,Cc1cccc2nc(CSc3nc4[nH]ncc4c(=O)n3-c3cccc(Cl)c3)cc(=O)n12,76.9% (inactive)
7,Cc1sc2nc(SCC(N)=O)n(C)c(=O)c2c1C,98.6% (inactive)
8,Cc1nc(SCC(=O)Nc2cc(C)on2)c2c3c(sc2n1)CCCC3,75.7% (inactive)
9,CCC1(C)Cc2c(sc3[nH]c(=S)n(Cc4ccccc4)c(=O)c23)CO1 (centres undefined),7% (active)
10,CCOC(=O)c1ccc(N2C(=O)CC(N(C)Cc3ccccc3)C2=O)cc1 (centres undefined),92.5% (inactive)
11,O=C(O)CSc1nccn1-c1cccc(Cl)c1,105% (inactive)
12,CN1CCN(CC(=O)Nc2sc3c(c2C#N)CCC(C(C)(C)C)C3)CC1 (centres undefined),2.13% (active)
13,CC(=O)Nc1ccc(NC(=O)CSCc2cnn(-c3ccccc3)c2-n2cccc2)cc1,89.5% (inactive)
14,Cc1ccc(/C=N/NC(=O)C2=NNC(c3ccccc3)(c3ccccc3)C2)c(O)c1,25.4% (active)
15,Oc1ccc2ccc3cccc[n+]3c2c1,97.5% (inactive)
16,CCCOc1ccc(N2C(=O)CC(N(CCc3ccc(S(N)(=O)=O)cc3)C(C)=O)C2=O)cc1 (centres undefined),98% (inactive)
17,CCN(CC)CCn1c2ccc(Cl)cc2c2nc(C)sc21,87.5% (inactive)
18,CCOC(=O)c1sc(NC(=O)CSc2nc(C)cc(C(F)(F)F)n2)c(C#N)c1C,88.5% (inactive)
19,CCCCCN1CC(O)=C(c2nc(-c3ccc(Cl)cc3)cs2)C1=N,102% (inactive)
20,O=[n+]1c2c(n([O-])c3cc(Br)ccc31)CCC2,94.2% (inactive)
21,CC(C)Cn1c(N)c(C(=O)NCc2cccs2)c2nc3ccccc3nc21,3.01% (active)
22,C=CCn1c(SCC(=O)/C(C#N)=C(\C)N)nc2sc(C)c(C)c2c1=O,28% (active)
23,CCc1c(O)nc(SCC(=O)Nc2ccccc2)n(C(C)CC)c1=O (centres undefined),96.5% (inactive)
24,COc1ccc(N2CCN(Cc3ccc(Br)s3)CC2)cc1,108% (inactive)
25,Cc1nc2c(-c3ccccc3)c(C)[nH]n2c(=O)c1Cl,12% (active)

row,SMILES,viability
1,CCN(CC)C(=O)CSc1ncnc2c1cnn2-c1ccccc1,123% (inactive)
2,O=C(Cc1cccc2ccccc12)Nc1ccc2oc(-c3ccccc3)nc2c1,49.6% (inactive)
3,COc1ccc(-c2cc(C(F)(F)F)nc(NCc3cccnc3)n2)cc1,88.9% (inactive)
4,CC(C)c1ccc(-c2noc(C3CCCN(S(C)(=O)=O)C3)n2)cc1 (centres undefined),82.4% (inactive)
5,Cc1coc2c(O)cc3c(c12)OC1(N2CCCCC2)C(=O)NCCCC31 (centres undefined),6.44% (active)
6,O=C(O)CSCC(=O)Nc1cccc(C(F)(F)F)c1,89.5% (inactive)
7,COc1ccc(-c2nnc(SCc3cccnc3)o2)cc1,104% (inactive)
8,COCc1[nH][nH]c(=O)c1C=Nc1ccc(F)cc1F,86.9% (inactive)
9,Cc1ccc(-c2csc(SCC(=O)Nc3cc(C)on3)n2)cc1,100% (inactive)
10,COc1ccc(N(CC(=O)NC2CCCCC2)S(=O)(=O)c2c(C)[nH]c(=O)[nH]c2=O)cc1,96.7% (inactive)
11,O=C1CSC2=NCN(c3ccccc3)CN12,93.5% (inactive)
12,Cc1cccc(N2C(=O)c3cccnc3C2=O)c1,95.8% (inactive)
13,O=C(O)CCC(=O)NCc1ccc2[nH]c3c(c2c1)CCCC3,98.8% (inactive)
14,Cc1ccc(CN2CCN(/N=C/c3ccco3)CC2)c(C)c1,104% (inactive)
15,CC(C)(C)c1cc(=O)n2c(nc3ccccc32)[nH]1,103% (inactive)
16,Cc1ccc(CNC(=O)C2CCCN2C(=O)NCc2ccccc2)cc1 (centres undefined),102% (inactive)
17,COc1ccc(-c2nnc(SCC(=O)c3ccco3)n2-c2ccccc2)cc1,92.6% (inactive)
18,CCCCCCNC(=O)CSc1nccn1Cc1ccccc1,80.6% (inactive)
19,Cc1ccc(CN(C(=O)c2sc3ccccc3c2Cl)C2CCS(=O)(=O)C2)cc1 (centres undefined),80.5% (inactive)
20,COc1ccc(-c2nnco2)cc1OC,102% (inactive)
21,COC(=O)c1ccccc1Oc1c(F)c(F)nc(N2CCOCC2)c1F,95.4% (inactive)
22,CC1CCC(N2CC(=O)N(Cc3ccc4c(c3)OCO4)C(c3ccc(F)cc3)C2=O)CC1 (centres undefined),104% (inactive)
23,COC(=O)c1nc2ccccc2s1,93.3% (inactive)
24,CC(=O)c1cccc(NC(=O)Nc2ccc(C)cc2)c1,90% (inactive)
25,Cc1cc(-n2nc(C)cc2C)n2nc(C)c(-c3ccccc3)c2n1,106% (inactive)

row,SMILES,viability
1,COc1ccc(-c2cc(C(F)(F)F)nc(S(C)(=O)=O)n2)cc1OC,13.2% (active)
2,COc1ccc(-c2cn(-c3ccc(C)cc3)c(=O)n2CC(=O)Nc2ccc(OC)c(OC)c2)cc1,92.4% (inactive)
3,OC(CN=c1sc2ccccc2n1CC(O)COc1ccccc1)COc1ccccc1 (centres undefined),28.9% (active)
4,Cc1[nH][nH]c(=O)c1N=Nc1ccccc1,109% (inactive)
5,CC(Nc1nc(N2CCCC2)nc2ccccc12)c1ccccc1 (centres undefined),4.14% (active)
6,COc1cc(/C=C(\C#N)c2nc3c(s2)CC(C)CC3)ccc1O (centres undefined),83.7% (inactive)
7,C=C(C)COc1ccc(-c2n[nH]c(C)c2-c2ccccc2OC)c(O)c1,23.9% (active)
8,Cc1cccc(C)c1N1CCN(S(=O)(=O)N2CCOCC2)CC1,108% (inactive)
9,CC(C)(C)C(=O)Cn1c(NCCO)nc2ccccc21,95.1% (inactive)
10,Cc1nnc(SC(C)C(=O)Nc2ccc(S(=O)(=O)NC3CCCCC3)cc2)s1 (centres undefined),104% (inactive)
11,C/C(=N\NC(=O)c1nc(C)cc(C)n1)c1ccccc1,93.6% (inactive)
12,CCn1nc(C)c(NC(=O)/C=C/c2ccc(OC)c(COc3ccc(Br)cc3)c2)c1C,10.6% (active)
13,OC(CNCC1CCCO1)Cn1c2ccc(Br)cc2c2cc(Br)ccc21 (centres undefined),3.17% (active)
14,COc1cccc(NC(=O)CN(C)S(=O)(=O)c2ccc(C)cc2)c1,97.5% (inactive)
15,CCOc1ccc(S(=O)(=O)Nc2ccc(S(=O)(=O)Nc3cc(OC)ccc3OC)cc2)cc1,95.7% (inactive)
16,CCOC(=O)c1nnn(-c2nonc2-n2cccc2)c1CN1CCOCC1,100% (inactive)
17,Brc1ccc(-c2nnc(-c3ccccc3)o2)o1,90.9% (inactive)
18,COc1ccc(Nc2oc(-c3ccccc3Cl)nc2C#N)cc1,29.9% (active)
19,Cc1cc(N2CCN(S(=O)(=O)c3ccc(C)c(C)c3)CC2)c2ccccc2n1,81.6% (inactive)
20,CCCc1nc(NCc2ccc3c(c2)OCO3)c2nnn(Cc3ccccc3Cl)c2n1,73.6% (inactive)
21,CC(C)Cc1nc(N2CCOCC2)c(C#N)c2c1CCC2,103% (inactive)
22,COc1ccc(CC(=O)Nc2ccc(-c3nnc(-c4ccc(C)cc4)o3)cc2)cc1,61.7% (inactive)
23,COC(=O)c1ccc(CSc2nnc(NC(C)C)s2)cc1,96.9% (inactive)
24,CCN(CC)C(=O)CSc1nnc(-c2cccc(OC)c2)o1,104% (inactive)
25,Cc1[nH][nH]c(=O)c1C(c1ccc(-c2ccc(Cl)cc2)o1)c1c(C)[nH][nH]c1=O,24% (active)

row,SMILES,viability
1,Cc1nc(NC(=O)CN(C)S(=O)(=O)c2ccc(Cl)cc2)sc1C,101% (inactive)
2,CC(C)(C)n1nnnc1C(c1ccc(F)cc1)N1CCN(Cc2ccc3c(c2)OCO3)CC1 (centres undefined),89% (inactive)
3,CCNS(=O)(=O)c1ccc(NC(=O)Nc2cccc(OC)c2)cc1,72.2% (inactive)
4,CC(C)CCNc1nc(N2CCCC2)c2c(c1C#N)CCN(C)C2,2.55% (active)
5,O=c1c2ccccc2nc(N/N=C/c2ccccc2)n1O,101% (inactive)
6,COc1ccccc1N1CCN(Cc2nnnn2CCc2ccccc2)CC1,100% (inactive)
7,COC(=O)c1[nH]c2ccc(Br)cc2c1NC(=O)Oc1ccccc1,86.1% (inactive)
8,CCCn1c(=O)c2ccccc2n2c(SCC(=O)/C(C#N)=C(\C)N)nnc12,83.6% (inactive)
9,Cc1cccc(NC(=O)N(Cc2cc3cc(C)cc(C)c3[nH]c2=O)CC2COCCO2)c1 (centres undefined),77.6% (inactive)
10,OC(COc1ccc2c(c1)CCC2)CN1CCN(c2cccc(Cl)c2)CC1 (centres undefined),83.9% (inactive)
11,CCC1(CC)Cc2ccccc2-c2nc3ccccc3c(=O)n21,102% (inactive)
12,Cc1cccc(Nc2ccccc2C(=O)NCc2ccco2)c1C,63.9% (inactive)
13,CCSc1nc(-c2ccc(OC)cc2)cc(-c2ccc(OC)cc2)c1C#N,100% (inactive)
14,C=CCn1c(N)cc(=O)nc1SCC(=O)Nc1cccc2ccccc12,103% (inactive)
15,FC(F)(F)c1nnc2ccc(N3CCN(c4ccccc4)CC3)nn12,85.4% (inactive)
16,Cn1c(N)c(C(=O)COC(=O)C23CC4CC(CC(C4)C2)C3)c(=O)n(C)c1=O,99.2% (inactive)
17,COc1cc(C(=O)OC(C)C(=O)NCC2CCCCC2)cc(NC(=O)c2ccco2)c1OC (centres undefined),100% (inactive)
18,O=C(COc1ccc(S(=O)(=O)NCc2ccccc2)cc1)N1CCOCC1,98.2% (inactive)
19,Cc1nnc(SCC(=O)N2CCN(c3ccccc3)CC2)n1-c1ccccc1,93.5% (inactive)
20,O=C(NC1CCCCC1)c1ccc(CNc2c(N3CCOCC3)c(=O)c2=O)cc1,105% (inactive)
21,CC(C)CC[n+]1ccn(C2=C([O-])c3ccccc3C(=O)/C2=N\S(=O)(=O)c2ccccc2)c1,20.6% (active)
22,O=C(Nc1ccc2oc(-c3ccc4ccccc4c3)nc2c1)c1cccs1,22% (active)
23,CCC(=O)NC(Nc1nc2ccc(C)cc2s1)(C(=O)OC)C(F)(F)F (centres undefined),101% (inactive)
24,C1=C(CCNc2ncnc3c2cnn3-c2ccccc2)CCCC1,94.9% (inactive)

# Reference: PubChem BioAssay AID648 (SRMLSC, 2007)
